# For some of these results: Results with a measured potency or affinity are listed apart.
# Legend:
# Set-up in all cases: scale not given: direction of the effect not stated beside the values
# [1] = target: Protein translocase subunit SecA (Escherichia coli (strain K12)) (UniProt P10408); assay: Assay to Identify E. coli SecA ATPase Inhibitors; assay type: functional; details: 30 µM
# [2] = target: T1, Ubiquitin-activating enzyme e1, putative (Leishmania donovani (strain BPK282A1)) (UniProt E9BSI1); assay: Leishmania donovani Ubiquitin Activating Enzyme (LdE1); assay type: functional; details: 30 µM
# T1 sequence (whole entry): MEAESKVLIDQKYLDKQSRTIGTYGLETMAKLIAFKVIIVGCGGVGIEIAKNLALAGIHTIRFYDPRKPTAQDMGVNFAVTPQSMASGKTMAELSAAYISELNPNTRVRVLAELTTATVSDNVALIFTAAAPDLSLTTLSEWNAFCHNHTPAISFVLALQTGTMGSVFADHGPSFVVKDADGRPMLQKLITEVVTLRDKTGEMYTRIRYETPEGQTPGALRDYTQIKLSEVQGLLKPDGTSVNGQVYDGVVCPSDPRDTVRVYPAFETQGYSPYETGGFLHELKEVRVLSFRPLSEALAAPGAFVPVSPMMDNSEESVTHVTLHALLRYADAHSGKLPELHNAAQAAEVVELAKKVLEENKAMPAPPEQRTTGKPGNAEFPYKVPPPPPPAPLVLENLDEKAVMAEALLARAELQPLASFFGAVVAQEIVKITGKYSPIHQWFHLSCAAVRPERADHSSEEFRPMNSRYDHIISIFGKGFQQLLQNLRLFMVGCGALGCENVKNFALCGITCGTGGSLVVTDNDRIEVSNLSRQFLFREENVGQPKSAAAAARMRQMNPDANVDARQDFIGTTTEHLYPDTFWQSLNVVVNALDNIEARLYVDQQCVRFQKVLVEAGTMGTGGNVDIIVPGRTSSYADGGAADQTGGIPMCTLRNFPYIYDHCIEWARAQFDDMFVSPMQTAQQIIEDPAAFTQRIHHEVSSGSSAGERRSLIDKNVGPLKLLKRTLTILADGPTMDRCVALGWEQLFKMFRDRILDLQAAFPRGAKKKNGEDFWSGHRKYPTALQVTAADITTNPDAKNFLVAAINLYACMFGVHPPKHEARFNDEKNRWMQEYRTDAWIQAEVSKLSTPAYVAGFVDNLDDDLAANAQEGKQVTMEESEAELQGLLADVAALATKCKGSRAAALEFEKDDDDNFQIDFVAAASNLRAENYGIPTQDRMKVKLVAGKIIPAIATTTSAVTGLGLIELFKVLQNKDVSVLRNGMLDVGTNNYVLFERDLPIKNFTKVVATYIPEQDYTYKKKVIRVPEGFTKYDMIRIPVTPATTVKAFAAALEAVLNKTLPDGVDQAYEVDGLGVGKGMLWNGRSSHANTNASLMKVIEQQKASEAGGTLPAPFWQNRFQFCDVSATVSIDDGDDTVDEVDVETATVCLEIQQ
# [3] = target: AMP-activated protein kinase, AMPK (Homo sapiens) (UniProt P54646+O43741+P54619+Q9UGJ0+Q9Y478+Q13131+Q9UGI9); assay: AMP-dependent Kinase enzyme assay. An in vitro enzyme assay that detects ADP turnover that is directly proportional to AMPK activity. This uses naive AMPK that is activated during the assay with MK-8722; assay type: functional; details: 30 µM
# [4] = target: Sialic acid-binding Ig-like lectin 9 (Homo sapiens) (UniProt Q9Y336); assay: Hs-Siglec9 ALPHAscreen SOP 20170721; details: 10 µM
# Chain of Sialic acid-binding Ig-like lectin 9 (Homo sapiens) (Q9Y336 whole entry): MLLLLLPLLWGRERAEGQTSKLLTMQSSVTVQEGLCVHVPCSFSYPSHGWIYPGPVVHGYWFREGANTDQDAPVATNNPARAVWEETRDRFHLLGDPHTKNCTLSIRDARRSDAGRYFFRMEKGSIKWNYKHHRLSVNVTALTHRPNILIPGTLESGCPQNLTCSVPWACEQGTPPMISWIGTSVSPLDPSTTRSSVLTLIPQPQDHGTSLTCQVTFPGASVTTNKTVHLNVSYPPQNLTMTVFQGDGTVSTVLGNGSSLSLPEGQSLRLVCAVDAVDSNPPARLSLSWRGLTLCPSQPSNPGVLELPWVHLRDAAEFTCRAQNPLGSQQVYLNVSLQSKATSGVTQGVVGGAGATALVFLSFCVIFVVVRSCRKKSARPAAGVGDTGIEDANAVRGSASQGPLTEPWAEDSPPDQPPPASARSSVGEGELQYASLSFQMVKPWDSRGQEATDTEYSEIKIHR
# Trypanosoma cruzi = assay: Trypanosoma cruzi phosphomannomutase and mannose-1-phosphate guanylyltransferase assay; assay type: functional; details: 10 µM
# [5] = target: T2, Arginase-2, mitochondrial (Homo sapiens) (UniProt P78540); assay: in vitro enzyme assay to detect the production of urea directly proportional to the activity of Arginase II; assay type: functional; details: 33.3 µM; also: in the data most compounds retested in dose-response had high values
# T2 sequence (whole entry): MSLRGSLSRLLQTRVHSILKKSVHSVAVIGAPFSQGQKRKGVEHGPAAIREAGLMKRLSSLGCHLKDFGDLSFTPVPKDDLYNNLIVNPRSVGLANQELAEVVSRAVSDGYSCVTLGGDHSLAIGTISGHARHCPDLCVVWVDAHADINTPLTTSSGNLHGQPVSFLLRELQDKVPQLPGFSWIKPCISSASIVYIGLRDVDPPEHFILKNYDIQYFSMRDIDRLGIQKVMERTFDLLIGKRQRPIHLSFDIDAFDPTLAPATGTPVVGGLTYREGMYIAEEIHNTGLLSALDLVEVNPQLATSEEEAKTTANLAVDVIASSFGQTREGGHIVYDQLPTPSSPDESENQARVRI
# [6] = target: T3, Proteasome subunit beta (Trypanosoma cruzi) (UniProt O96673); assay: Trypanosoma cruzi proteasome chymotrypsin-like activity (TcProtChymo) assay.; also: in the data most compounds retested in dose-response had high values; assay type: functional; details: 9.37 µM
# T3 sequence (whole entry): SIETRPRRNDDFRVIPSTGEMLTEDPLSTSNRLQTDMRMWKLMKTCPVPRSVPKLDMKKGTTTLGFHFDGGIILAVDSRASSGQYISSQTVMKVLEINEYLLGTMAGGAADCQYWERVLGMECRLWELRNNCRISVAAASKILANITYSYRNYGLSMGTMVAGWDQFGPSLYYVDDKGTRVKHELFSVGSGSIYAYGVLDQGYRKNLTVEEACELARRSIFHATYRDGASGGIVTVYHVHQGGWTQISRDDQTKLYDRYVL
# Homo sapiens = organism: Homo sapiens; assay: To identify inhibition of the IFN signalling (Jak-Stat) pathway via expression of an eGFP reporter gene under the control of an IFN-stimulated response element (ISRE) containing MxA promoter.; assay type: functional; details: 30 µM
# [7] = target: T4, Tyrosyl-tRNA synthetase, putative (Trypanosoma cruzi (strain CL Brener)) (UniProt Q4DSP6); assay: Trypanosoma cruzi tyrosyl tRNA synthetase (TcYRS) _High Tyrosine SOP; assay type: functional; details: 30 µM; also: in the data most compounds retested in dose-response had high values
# T4 sequence (whole entry): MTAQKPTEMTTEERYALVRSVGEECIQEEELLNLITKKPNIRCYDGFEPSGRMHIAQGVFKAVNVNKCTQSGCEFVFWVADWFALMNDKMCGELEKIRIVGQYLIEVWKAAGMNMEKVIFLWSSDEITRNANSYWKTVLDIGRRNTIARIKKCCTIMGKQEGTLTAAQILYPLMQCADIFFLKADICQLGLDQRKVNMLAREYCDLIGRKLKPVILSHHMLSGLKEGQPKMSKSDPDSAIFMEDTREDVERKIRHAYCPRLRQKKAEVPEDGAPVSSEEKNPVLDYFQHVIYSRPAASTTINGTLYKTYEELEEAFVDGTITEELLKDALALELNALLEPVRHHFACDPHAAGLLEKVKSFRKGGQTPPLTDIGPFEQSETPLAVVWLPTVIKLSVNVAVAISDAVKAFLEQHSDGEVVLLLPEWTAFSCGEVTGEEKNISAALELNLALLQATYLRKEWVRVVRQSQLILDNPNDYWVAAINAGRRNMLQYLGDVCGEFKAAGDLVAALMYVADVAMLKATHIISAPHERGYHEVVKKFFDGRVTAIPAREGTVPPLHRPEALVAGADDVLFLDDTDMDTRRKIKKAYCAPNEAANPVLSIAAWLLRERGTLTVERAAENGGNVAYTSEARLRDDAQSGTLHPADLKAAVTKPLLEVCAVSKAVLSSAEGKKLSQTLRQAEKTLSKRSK
# [8] = target: T4, Tyrosyl-tRNA synthetase, putative (Trypanosoma cruzi (strain CL Brener)); assay: Trypanosoma cruzi tyrosyl tRNA synthetase (TcYRS) SOP; assay type: functional; details: 30 µM
# [9] = target: Chromo domain-containing protein 1 (Saccharomyces cerevisiae (strain ATCC 204508 / S288c) (Baker's yeast)) (UniProt P32657); assay: ScCHD-1 Enzyme Inhibition Assay; assay type: functional; details: 30 µM; also: in the data most compounds retested in dose-response had high values
# Chain of Chromo domain-containing protein 1 (Saccharomyces cerevisiae (strain ATCC 204508 / S288c) (Baker's yeast)) (P32657 whole entry, the tested form may be a part): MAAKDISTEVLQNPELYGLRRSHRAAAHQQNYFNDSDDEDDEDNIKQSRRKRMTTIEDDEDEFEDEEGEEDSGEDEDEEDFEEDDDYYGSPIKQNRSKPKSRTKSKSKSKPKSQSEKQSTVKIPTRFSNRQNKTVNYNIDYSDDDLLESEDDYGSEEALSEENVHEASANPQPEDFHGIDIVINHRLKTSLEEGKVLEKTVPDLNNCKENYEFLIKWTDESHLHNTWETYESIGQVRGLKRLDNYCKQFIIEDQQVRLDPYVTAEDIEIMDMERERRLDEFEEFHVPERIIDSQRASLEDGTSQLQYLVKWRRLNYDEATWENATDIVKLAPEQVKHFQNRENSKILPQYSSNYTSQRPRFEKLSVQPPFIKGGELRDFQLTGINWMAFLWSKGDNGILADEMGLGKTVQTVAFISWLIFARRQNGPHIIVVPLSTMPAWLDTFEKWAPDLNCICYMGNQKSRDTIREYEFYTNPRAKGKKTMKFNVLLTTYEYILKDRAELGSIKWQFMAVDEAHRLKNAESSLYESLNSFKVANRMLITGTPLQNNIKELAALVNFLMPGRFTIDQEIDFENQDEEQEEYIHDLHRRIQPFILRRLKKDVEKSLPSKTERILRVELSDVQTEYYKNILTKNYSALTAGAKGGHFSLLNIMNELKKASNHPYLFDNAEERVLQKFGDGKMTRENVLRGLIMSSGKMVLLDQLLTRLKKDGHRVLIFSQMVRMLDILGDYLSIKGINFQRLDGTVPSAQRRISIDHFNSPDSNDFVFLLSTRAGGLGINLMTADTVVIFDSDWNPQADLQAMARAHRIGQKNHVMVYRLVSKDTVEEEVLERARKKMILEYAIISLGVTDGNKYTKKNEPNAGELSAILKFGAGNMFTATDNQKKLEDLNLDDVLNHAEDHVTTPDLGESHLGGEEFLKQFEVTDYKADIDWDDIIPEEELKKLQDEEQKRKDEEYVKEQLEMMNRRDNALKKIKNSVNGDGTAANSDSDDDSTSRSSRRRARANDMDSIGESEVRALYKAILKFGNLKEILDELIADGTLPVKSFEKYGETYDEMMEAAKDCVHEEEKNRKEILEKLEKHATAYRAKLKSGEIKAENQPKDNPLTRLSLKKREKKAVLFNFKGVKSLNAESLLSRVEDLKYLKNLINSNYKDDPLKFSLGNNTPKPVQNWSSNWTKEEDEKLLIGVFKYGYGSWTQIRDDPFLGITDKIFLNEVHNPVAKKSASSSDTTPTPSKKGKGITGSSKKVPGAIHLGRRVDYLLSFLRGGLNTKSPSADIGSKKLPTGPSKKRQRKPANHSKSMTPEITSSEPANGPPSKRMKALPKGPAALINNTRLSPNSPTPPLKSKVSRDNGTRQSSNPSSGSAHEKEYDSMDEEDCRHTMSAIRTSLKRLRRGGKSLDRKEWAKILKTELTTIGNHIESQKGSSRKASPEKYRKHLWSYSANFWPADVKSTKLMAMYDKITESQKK
# Chain of Protein translocase subunit SecA (Escherichia coli (strain K12)) (P10408 whole entry): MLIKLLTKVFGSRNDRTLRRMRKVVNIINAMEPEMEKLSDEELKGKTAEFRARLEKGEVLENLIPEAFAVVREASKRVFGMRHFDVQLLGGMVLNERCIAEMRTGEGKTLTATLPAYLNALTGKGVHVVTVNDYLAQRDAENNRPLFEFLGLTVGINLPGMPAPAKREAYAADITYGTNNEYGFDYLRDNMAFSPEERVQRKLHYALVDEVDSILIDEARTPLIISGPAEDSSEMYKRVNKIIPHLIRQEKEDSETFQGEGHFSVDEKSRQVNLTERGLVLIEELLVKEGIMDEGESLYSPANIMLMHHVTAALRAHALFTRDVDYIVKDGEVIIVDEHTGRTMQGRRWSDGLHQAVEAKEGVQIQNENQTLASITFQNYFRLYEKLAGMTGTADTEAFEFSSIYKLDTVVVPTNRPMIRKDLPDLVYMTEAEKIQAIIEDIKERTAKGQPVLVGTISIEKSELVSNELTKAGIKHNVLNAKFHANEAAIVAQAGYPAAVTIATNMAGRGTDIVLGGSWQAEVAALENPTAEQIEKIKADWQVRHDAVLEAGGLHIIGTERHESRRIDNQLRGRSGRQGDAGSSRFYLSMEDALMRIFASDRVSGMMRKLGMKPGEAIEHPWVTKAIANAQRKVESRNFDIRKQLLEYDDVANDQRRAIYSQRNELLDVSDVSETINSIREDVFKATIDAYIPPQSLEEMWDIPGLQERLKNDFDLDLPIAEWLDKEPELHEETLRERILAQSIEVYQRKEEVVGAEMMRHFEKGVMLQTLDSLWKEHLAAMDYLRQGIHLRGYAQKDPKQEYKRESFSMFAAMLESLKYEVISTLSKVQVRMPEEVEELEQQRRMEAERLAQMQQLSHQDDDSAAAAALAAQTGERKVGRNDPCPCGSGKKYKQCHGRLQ
SMILES,Percent Effect [1] [%],Percent Effect [2] [%],Percent Effect [3] [%],Percent Effect [4] [%],Percent Effect (Trypanosoma cruzi) [%],Percent Effect [5] [%],Percent Effect [6] [%],Percent Effect (Homo sapiens) [%],Percent Effect [7] [%],Percent Effect [8] [%],Percent Effect [9] [%]
Cc1nc(C)n(CC2CN(Cc3cccc4c3OCCO4)CCO2)n1 (stereo not given),-6.14,18.4,-1.72,0.869,3.46,1.08,1.78,2.86,11.3,28.4,-8.32
COc1cnc(C2(O)CCN(C(=O)c3cccnc3)CC2)c(OC)n1,-4.3,4.05,11.7,7.31,-1.78,-0.696,-0.156,-1.41,5.38,6.49,-4.19
Cc1cc(C)n(-c2ccc(CNCc3ccc(OC(C)C)cc3)cn2)n1,-0.648,13.2,-0.778,-0.618,6.01,-3.06,15.5,20.5,13.2,19.5,-10.2
CC(=O)c1cccc(NC(=O)COc2c(C)n(C)ccc2=O)c1,-3.77,9.33,5.33,5.82,-2.95,-12.5,16.1,7.79,7.41,20.5,-2.85
COC(=O)CN1CC(c2nc(Cc3ccccc3)no2)C1,-5.1,13.7,-3.81,14.3,2.35,2.27,11.9,12.4,8.6,15,-6.9
O=C(Nc1cccnc1)[C@H]1C[C@@H]2CN(C(=O)NC3CCCC3)C[C@H]1O2,-0.299,13.5,5.36,-10.3,-6.94,6.69,24.5,-1.23,0,15.4,-0.793
COc1c(CNC(c2ccc(F)cc2)c2nccn2C)c(C)nn1C (stereo not given),-4.41,23.7,-3.24,-2.7,10.9,-0.383,13.4,10.1,9.31,29.3,-12.6
CS(=O)(=O)NC1CCCN(C(=O)NCc2cc[nH]n2)C1 (stereo not given),-5.06,-31.2,-5.48,-13.5,5,-6.11,17.1,-0.514,8.57,21.2,-16.2
Cn1cc(CCC(=O)N2C[C@H]3CC[C@@H]2CN(Cc2ccccc2)C3)cn1,-5.96,4.17,9.13,-7.5,-1.07,-3.53,8.77,-28.4,1.05,5.13,-1.41
CN1CCCC1CNC(=O)CCCOCc1ccccc1 (stereo not given),-4.32,2.63,1.84,9.93,2.44,2.3,-4.01,-1.82,5.39,7.32,6
CCc1c(C(=O)NCC2CCS(=O)(=O)C2)cnn1-c1ccc(C)cc1 (stereo not given),-3.51,17.7,-2.2,-1.25,2.74,4.94,2.54,5.86,5.42,21.5,-6.44
O=C(NCCOc1ncc(Cl)cc1Cl)c1ccncc1F,-4.54,2.7,2.46,-3.73,5.08,-2.08,17.8,8.71,5.94,8.54,-7.35
CC(C)CCC(C)NC(=O)c1ccc(OCC(N)=O)cc1 (stereo not given),0.307,10.8,-4.08,5.06,-2.7,-1.43,10.5,11.1,5.82,12.2,-4.44
Cc1cn2c(n1)CCC(NC(=O)CCn1cncn1)C2 (stereo not given),-8.14,5.26,-6.54,-5.36,-3.64,-2.88,10.4,-0.843,-1.48,1.24,7.18
CCc1nc(CN2CCN(C(=O)COCc3ccccc3)CC2)no1,-6.48,8.11,-6.87,35,4.4,25.1,10.7,-6.99,2.15,8.64,-11.6
CC(C)NC(=O)N1CC[C@@H]2CN(Cc3ccccc3)S(=O)(=O)[C@@H]2CC1,-7.87,-13.5,131,-3.29,-6.16,0.319,6.09,29.7,-5.41,-5.13,-1.09
COC(=O)c1ccc(N2CCN(CCC#N)C(C)C2)cc1 (stereo not given),-7.22,10.5,3.82,-3.31,-8.12,-0.36,4.15,5,5.42,3.7,0.577
Cc1cc(C2CCCN2CC(=O)N(CCC#N)c2ccccc2F)on1 (stereo not given),-2.04,10.8,-3.15,8.81,4.18,-4.99,19.4,8.68,3.96,23.2,-6.79
CC(C)SCC(=O)N1CCc2c(nc(N(C)C)nc2N(C)C)C1,-5.05,13.3,-4.26,19.7,6.52,5.73,13.8,10.8,2.73,8.64,-8.15
Cc1nc(CN2CCCC2c2ccsc2)nc2ccccc12 (stereo not given),-1.18,-16.5,3.32,2.94,4,7.1,13.6,23.7,9.38,27.9,4.99

# — ChEMBL document CHEMBL3988442, “University of Dundee, Small-Polar-MMV Screening Library” (2021)
